HT1080-NT tox: kills 2HG-producing HT-1080-NT fibrosarcoma cells. HT-1080-NT fibrosarcoma viability, CellTiter-Glo ATP luminescence, 48 h. Potency, µM (doses to about 46.1 µM), for the others: at the top dose activity, negative = less viability, actives largely listed as cytotoxic. 360,000 tested, 1.6% active. AID 686970;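 further: NT is the 2HG producing partner of a matched IDH1 knockdown line; potency means the concentration at half of the fitted maximal effect; 0% = DMSO-treated cells and -100% = media-only wells without cells; nearly all actives have a fitted effect of over 55% in size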
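HT-1080-NT; 750 cells/well; 5% FBS RPMI; 48 h compound, 37 degrees C; CellTiter-Glo luminescence; curve fitting and curve-class assignment.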
HT1080 IDH1KD tx: HT-1080 IDH1 knockdown cell toxicity (counter line); HT-1080 IDH1 knockdown viability, ATP luminescence, 48 h; Potency, µM (titrated, usually from 46.1 µM), for the others: at the highest dose activity, negative = toxicity, hits mostly cytotoxic; 360,000 tested, 2% active; AID 686971;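 further: potency means the concentration at half of the fitted maximal effect; 0% = DMSO wells and -100% = cell-free medium wells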
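Using the IDH1-knockdown HT-1080 line run in the same batch and compound series as the NT line, viability after 48 h at 37 °C was determined by CellTiter-Glo luminescence and expressed as % activity.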
DT40 TDP1 CPT: growth inhibition of DT40 Tdp1-/-;hTDP1 cells with camptothecin (screen for TDP1 inhibitors) | chicken DT40 Tdp1-/-;hTDP1 cells + 20 nM CPT, ATP luminescence, 48 h | Potency, µM (doses to about 46.2 µM), for inactives: top-dose activity change, negative = growth inhibition, usual class: inhibitors | 420,000 tested, 12% active | AID 686979; further: potency means the concentration at half of the fitted maximal effect; nearly all actives have a fitted effect of over 55% in size
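Cell growth measured by CellTiter-Glo luminescence after a minimum 48 h, 37 C compound exposure with 20 nM CPT in Tdp1-knockout DT40 cells stably expressing hTDP1, seeded 400/well; qHTS titration format.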
ELG1 DNA repair: blocks ELG1-dependent DNA repair in HEK293T cells | AID 504467 | Potency, µM (highest dose often 46.1 µM), for the others: at the top dose activity change, negative = inhibition, usual class: inhibitors | HEK293T ELG1-luciferase reporter, luminescence, 16 h; DNA damage induced by 5-fluorouridine | 330,000 tested, 2.3% active; further: potency means the concentration at half of the fitted maximal effect; nearly all actives have a fitted effect of over 55% in size
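Reporter activity after DNA damage by 5-fluorouridine is monitored. Compound-treated cells incubate 16 hr at 37 °C, then ONE-Glo is added for 30 min before luminescence reading.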
IL1B secr inh: blocks inflammasome-driven IL-1 beta release; THP-1 LPS/ATP IL-1B secretion, AlphaLISA, 16 h; stronger effect = lower value; activity change, % at 57.5 µM; 360,000 tested, 4.7% active; in the data active means activity change below about -50%; inconclusive means mostly about -30% to -49%
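THP-1 cells pretreated 1 hr with compounds (up to 57.5 uM final), then stimulated with LPS (250 ng/mL final) plus ATP (1.25 mM final); secreted IL-1B measured by AlphaLISA after 16 hr, decreased signal indicating inhibition.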
DT40 TDP1 no CPT: qHTS for Inhibitors of human tyrosyl-DNA phosphodiesterase 1 (TDP1): qHTS in cells in absence of CPT. DT40 Tdp1-/- hTDP1 cells, no CPT, ATP luminescence, 48 h. Potency, µM (series often up to 46.2 µM), for inactives: at the top dose activity change, negative = growth inhibition, most hits filed as inhibitors. 420,000 tested, 15% active; further: potency means the concentration at half of the fitted maximal effect; nearly all actives have a fitted effect of over 55% in size
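DT40 Tdp1-/-;hTDP1 cells, no CPT (DMSO vehicle only), 400 cells/well; compounds pin-transferred; ≥48 hr, 37 °C; CellTiter-Glo 30 min RT dark, luminescence read.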
* hit, by the source's call; i = inactive; ? = inconclusive; · = no result shown; [ ] = dose if it differs, or a comment. Hits are enriched below; roughly 19% of the tested compounds scored in any of these assays. Unless noted, the call rests on the fitted dose curve; in most records, active means well fitted curve in the direction sought with a large enough effect; inconclusive means small, poorly fitted or top-dose-only effect, or another doubt; inactive means no such curve, though single readings can be large; an effect the other way counts as inactive or inconclusive. Unless noted, on the % scale 0 is the no-effect control and ±100 the full control effect.

SMILES	HT1080-NT tox	HT1080 IDH1KD tx	DT40 TDP1 CPT	ELG1 DNA repair	IL1B secr inh	DT40 TDP1 no CPT
CSc1ncccc1C(=O)Nc1cc(Cl)ccc1N1CCOCC1	-0.2%	6.9%	?	10.3%	-21.5	?
O=C(Nc1ccc(NC(=O)C2CC2)cc1)c1cccs1	-13.3%	-0.4%	-24.7%	?	?	-10.3%
Cc1ccc(CNC(=O)C(=O)NCC(c2ccco2)S(=O)(=O)c2ccccc2)cc1 (centres undefined)	·	·	-4.6%	·	·	-4.1%
COc1ccc2c(c1)-c1nc(-n3ncc(C(=O)NCc4cccnc4)c3C3CC3)ncc1CC2	·	·	-5.7%[9.04 µM]	·	·	23.1µM*
CCOc1ccc(-n2cc(-c3ccccc3)c3c(NCc4ccc(F)cc4)ncnc32)cc1	·	·	18.4µM*	·	·	11.6µM*
COc1ccc(N(CC(=O)NCc2ccc3c(c2)OCO3)C(=O)c2csnn2)cc1	-1.4%	4.0%	16.2%	?	2.1	-8.3%
Cc1ccccc1-c1nc(CN2CCCC(C(=O)NCCCN3CCOCC3)C2)c(C)o1 (centres undefined)	-26.4%	-2.1%	3.5%	7.6%	-22.8	?
CCCC1(c2ccccc2)NC(=O)N(CC(=O)Nc2sc(-c3ccccc3)cc2C(=O)OCC)C1=O (centres undefined)	16.4µM*	11.6µM*	?	?	27.1	?
COc1c(C)cc(Br)cc1C(=O)Nc1ccc(N2CCN(S(C)(=O)=O)CC2)cc1	16.4%	-1.5%	?	1.7%	-7.5	-29.7%
Cc1cccc(C(C)C)c1NS(=O)(=O)c1cn(C)nc1C	7.1%	9.9%	4.5%	-6.1%	8.5	4.2%
COc1cc(N(C)C)ccc1/C=C1\C=Cc2ccccc21	·	·	?	·	·	15.8µM*
CCCOC(=O)C[N+](C)(C)CCOC1CC2CCC1(C)C2(C)C (centres undefined)	-1.3%	-4.6%	8.2µM*	?	-28.4	4.61µM*
O=C(NC(=S)NCCN1CCOCC1)c1cccc(Cl)c1	25.1µM*	?	0.9%	18.3%	4.1	0.7%
COc1ccccc1N1CCN(C(=O)c2cc3cc(Cl)ccc3[nH]2)CC1	-1.4%	-3.1%	16.4µM*	?	-1.1	18.4µM*
CCN(CC)CCNc1nc2c(c(=O)[nH]c(=O)n2C)n1CC(O)COc1ccc(Cl)cc1Cl (centres undefined)	-4.7%	-2.2%	-7.3%	1.2%	-0.1	-17.6%
Cc1ccc(C(CCNC(C)c2cccs2)c2ccco2)cc1 (centres undefined)	?	?	?	2.3%	?	18.4µM*
O=C(Nc1ccc(OC(F)(F)F)cc1)c1ccc2nc[nH]c2c1	3.7%	3.0%	-23.6%	29.7%	21.2	?
Cc1onc(-c2ccccc2Cl)c1C(=O)N[C@@H](C)c1ccccc1	-2.5%	4.8%	-26.2%	·	3.5	5.4%
Cc1nc(NCCNC(=O)c2ccco2)c2c(C)c(C)sc2n1	0.6%	0.0%	?	-19.2%	27.2	20.6µM*
COCCNC(=O)/C(C#N)=C/c1c(N2CCN(c3ccc(OC)cc3)CC2)nc2c(C)cccn2c1=O	-11.2%	-10.0%	23.1µM*	?	?	23.1µM*
COc1ccc(CNC(=O)CN2N=C(c3ccc(Cl)cc3)CCC2=O)cc1	·	·	?	·	·	-35.4%
CC(C)(C)c1ccc(OCCOCCn2c(-c3ccc(Cl)cc3)nc3ccccc3c2=O)cc1	·	·	-12.1%	·	·	-19.0%
Cc1c(C(=O)Nc2ccc(F)cc2F)oc2ccc3c(c12)C(=O)CC(C)(C)O3	·	·	-28.4%	·	·	-9.6%
COc1ccc(C(CNC(=O)c2cc(S(=O)(=O)NCc3ccccc3)ccc2C)N2CCOCC2)cc1 (centres undefined)	1.7%	-3.0%	1.3%	-2.5%	-26.7	-20.4%
